Experimental data: the supplement of paper PMC11732987, “Enantioselective OTUD7B fragment discovery through chemoproteomics screening and high-throughput optimisation” (Communications Chemistry, 2025)

What was measured:
Test in all cases: log2 ratio of Biotin-Ahx-Ub-VS probe labelling (fragment/DMSO); higher = less target engagement (more negative = stronger competition), active = hit call of the paper (q ≤ 0.05, log2 ratio ≤ -1)
Settings in all cases: compound concentration: 200 uM; treatment time: 3 h
[1] = target: USP34 (UniProt Q70CQ2)
Sequence of USP34 (Q70CQ2 whole entry, the tested form may be a part): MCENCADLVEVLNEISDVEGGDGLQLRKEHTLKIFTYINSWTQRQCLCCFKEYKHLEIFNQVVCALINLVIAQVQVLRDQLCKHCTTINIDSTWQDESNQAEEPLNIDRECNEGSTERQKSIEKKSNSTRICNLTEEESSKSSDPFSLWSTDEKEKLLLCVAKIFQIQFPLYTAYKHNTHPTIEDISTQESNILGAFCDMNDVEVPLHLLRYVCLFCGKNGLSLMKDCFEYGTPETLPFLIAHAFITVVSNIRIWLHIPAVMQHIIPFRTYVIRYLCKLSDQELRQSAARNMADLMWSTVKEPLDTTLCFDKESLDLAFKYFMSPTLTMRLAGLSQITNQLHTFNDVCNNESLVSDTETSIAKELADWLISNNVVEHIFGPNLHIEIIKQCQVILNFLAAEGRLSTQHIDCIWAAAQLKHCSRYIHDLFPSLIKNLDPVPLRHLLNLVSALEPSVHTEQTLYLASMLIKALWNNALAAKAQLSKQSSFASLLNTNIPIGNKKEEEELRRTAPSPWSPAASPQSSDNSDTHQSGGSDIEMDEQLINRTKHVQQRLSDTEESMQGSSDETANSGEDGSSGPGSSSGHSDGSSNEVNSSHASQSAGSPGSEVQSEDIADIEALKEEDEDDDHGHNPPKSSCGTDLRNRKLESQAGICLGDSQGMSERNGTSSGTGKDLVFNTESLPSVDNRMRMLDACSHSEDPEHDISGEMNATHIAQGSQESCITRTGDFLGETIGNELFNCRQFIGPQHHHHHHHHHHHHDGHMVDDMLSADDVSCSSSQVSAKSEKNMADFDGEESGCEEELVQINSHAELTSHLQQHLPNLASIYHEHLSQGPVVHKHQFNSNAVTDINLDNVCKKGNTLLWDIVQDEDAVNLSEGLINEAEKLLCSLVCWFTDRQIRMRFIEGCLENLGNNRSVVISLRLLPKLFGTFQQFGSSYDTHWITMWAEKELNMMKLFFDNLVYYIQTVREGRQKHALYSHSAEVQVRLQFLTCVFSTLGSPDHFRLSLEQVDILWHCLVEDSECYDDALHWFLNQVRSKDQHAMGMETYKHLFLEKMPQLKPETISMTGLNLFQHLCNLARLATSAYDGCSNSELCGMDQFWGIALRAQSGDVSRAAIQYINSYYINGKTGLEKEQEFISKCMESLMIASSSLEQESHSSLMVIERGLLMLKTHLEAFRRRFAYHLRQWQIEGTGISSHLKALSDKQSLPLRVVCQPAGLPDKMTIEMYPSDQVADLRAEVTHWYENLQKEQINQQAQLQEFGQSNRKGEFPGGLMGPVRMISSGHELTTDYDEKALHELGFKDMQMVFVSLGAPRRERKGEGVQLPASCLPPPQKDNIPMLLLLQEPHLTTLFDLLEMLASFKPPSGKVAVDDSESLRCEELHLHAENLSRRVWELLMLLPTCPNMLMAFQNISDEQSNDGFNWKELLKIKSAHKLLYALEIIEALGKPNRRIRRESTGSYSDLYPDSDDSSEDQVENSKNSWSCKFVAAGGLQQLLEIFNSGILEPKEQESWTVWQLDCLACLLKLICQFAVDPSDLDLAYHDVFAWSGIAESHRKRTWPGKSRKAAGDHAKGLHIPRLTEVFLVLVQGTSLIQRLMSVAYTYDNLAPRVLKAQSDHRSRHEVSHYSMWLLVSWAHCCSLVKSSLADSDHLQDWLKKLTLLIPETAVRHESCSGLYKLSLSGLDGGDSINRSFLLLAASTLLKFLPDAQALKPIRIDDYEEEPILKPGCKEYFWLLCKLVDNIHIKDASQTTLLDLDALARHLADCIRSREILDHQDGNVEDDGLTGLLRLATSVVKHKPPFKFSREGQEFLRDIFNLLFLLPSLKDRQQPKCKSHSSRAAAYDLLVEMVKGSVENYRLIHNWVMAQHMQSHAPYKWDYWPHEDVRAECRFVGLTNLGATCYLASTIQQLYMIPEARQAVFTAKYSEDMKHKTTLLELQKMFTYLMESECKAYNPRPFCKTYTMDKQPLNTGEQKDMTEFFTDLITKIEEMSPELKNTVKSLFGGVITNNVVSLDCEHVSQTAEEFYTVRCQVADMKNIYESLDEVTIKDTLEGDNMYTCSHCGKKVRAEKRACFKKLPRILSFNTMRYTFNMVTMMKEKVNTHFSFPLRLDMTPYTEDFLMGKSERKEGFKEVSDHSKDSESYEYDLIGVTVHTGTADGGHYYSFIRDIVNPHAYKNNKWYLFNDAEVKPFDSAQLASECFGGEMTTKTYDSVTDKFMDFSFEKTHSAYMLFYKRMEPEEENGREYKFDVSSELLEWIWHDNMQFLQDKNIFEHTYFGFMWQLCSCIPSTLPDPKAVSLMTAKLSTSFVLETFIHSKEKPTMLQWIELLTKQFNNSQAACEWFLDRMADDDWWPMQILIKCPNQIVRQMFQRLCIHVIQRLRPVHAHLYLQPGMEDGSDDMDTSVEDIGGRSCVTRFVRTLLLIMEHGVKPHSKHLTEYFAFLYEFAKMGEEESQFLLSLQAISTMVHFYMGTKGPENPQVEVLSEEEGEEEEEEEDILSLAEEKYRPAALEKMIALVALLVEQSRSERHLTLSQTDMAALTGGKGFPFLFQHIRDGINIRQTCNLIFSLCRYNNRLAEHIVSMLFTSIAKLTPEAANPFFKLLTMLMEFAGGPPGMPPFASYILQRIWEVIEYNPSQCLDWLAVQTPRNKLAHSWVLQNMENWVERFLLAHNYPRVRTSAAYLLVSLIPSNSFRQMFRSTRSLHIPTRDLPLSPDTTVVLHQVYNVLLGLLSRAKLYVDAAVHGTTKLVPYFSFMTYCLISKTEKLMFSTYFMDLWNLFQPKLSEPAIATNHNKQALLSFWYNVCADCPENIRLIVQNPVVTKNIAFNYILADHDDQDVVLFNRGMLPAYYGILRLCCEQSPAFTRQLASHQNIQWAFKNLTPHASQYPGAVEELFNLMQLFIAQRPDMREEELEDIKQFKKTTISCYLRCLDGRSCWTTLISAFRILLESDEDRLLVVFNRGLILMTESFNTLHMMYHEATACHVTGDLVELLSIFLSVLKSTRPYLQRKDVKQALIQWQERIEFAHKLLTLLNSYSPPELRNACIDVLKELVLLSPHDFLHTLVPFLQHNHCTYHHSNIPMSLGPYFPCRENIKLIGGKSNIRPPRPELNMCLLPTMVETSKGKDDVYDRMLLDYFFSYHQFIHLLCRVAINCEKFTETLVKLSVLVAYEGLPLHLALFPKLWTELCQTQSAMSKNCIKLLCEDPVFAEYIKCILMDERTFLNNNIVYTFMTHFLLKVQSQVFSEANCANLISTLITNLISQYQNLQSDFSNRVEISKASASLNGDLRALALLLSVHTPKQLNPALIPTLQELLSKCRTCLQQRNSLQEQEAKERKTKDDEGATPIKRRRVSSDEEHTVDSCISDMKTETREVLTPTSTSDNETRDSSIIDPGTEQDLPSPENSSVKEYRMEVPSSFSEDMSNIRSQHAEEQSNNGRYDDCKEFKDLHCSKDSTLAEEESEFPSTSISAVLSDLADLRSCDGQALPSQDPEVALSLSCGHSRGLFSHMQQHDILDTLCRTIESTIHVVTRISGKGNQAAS
Outline: (§1)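 Triplicate samples of HEK293T lysate, 495 µg each, received fragment at 200 µM or vehicle for 3 h, followed by Biotin-Ahx-Ub-VS (0.5 µM final) for 1 h. After NeutrAvidin enrichment of labelled DUBs and LysC/trypsin digestion, peptides were run by diaPASEF LC-MS/MS. The values are average log2 fragment/vehicle ratios from global-median-normalised Spectronaut label-free quantities, tested by unpaired t-test on proteins having ≥2 unique peptides.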

[2] = target: T1, USP36 (UniProt Q9P275)
T1 sequence (whole entry): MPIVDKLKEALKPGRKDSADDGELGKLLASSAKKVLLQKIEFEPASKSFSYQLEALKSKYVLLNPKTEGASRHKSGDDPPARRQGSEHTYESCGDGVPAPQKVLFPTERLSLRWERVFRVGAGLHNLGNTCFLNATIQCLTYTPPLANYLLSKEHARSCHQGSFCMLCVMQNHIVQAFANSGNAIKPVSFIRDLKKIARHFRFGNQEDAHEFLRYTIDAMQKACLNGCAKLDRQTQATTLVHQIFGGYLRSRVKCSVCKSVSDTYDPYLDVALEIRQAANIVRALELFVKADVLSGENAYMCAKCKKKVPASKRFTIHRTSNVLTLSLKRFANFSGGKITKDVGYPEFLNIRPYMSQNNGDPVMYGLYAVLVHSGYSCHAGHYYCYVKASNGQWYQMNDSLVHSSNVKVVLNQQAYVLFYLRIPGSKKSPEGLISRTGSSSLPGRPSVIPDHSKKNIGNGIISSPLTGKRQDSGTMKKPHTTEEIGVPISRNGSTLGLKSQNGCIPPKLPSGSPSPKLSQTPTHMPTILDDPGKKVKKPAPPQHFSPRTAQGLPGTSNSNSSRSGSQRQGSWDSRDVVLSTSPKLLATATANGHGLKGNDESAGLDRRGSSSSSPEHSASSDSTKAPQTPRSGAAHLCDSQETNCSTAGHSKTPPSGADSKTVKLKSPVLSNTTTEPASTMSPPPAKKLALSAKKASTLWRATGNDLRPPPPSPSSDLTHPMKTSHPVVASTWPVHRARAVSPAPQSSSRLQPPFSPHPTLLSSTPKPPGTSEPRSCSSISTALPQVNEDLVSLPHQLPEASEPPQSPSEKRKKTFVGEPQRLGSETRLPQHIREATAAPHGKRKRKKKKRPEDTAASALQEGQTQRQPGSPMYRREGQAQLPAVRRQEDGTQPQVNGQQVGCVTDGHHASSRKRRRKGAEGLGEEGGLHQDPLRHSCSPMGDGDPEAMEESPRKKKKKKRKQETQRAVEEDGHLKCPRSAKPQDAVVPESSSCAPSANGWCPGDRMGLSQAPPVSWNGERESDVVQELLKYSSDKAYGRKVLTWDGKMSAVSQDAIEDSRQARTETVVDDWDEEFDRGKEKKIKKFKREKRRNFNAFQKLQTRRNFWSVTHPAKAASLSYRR
Outline: as §1

[3] = target: T2, USP38 (UniProt Q8NB14)
T2 sequence (whole entry): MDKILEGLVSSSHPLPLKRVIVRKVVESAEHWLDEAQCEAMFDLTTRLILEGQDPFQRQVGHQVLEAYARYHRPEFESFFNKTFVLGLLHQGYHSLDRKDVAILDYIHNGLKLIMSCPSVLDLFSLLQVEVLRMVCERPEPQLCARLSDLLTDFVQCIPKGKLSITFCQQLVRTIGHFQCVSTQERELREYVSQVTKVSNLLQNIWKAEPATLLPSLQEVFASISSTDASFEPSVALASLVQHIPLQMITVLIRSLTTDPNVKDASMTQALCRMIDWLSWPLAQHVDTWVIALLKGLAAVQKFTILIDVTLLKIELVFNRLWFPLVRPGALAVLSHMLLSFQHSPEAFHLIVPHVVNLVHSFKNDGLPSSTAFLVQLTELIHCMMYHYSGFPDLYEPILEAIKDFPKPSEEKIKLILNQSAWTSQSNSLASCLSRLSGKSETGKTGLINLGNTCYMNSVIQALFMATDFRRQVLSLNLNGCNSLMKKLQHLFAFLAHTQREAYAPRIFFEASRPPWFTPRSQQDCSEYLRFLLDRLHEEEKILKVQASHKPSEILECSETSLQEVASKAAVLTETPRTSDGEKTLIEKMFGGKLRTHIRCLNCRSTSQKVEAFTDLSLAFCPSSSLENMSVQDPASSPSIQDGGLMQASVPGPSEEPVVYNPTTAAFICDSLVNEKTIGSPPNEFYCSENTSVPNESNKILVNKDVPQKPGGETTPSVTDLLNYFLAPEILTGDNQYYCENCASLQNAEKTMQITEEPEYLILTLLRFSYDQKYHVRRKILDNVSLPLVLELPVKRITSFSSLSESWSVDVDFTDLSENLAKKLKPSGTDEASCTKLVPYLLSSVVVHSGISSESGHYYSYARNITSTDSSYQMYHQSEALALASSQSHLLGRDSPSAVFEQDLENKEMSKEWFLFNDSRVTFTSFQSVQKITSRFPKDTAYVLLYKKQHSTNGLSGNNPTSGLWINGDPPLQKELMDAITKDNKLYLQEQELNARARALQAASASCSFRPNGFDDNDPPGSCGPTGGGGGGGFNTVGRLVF
Outline: as §1

[4] = target: T3, USP39 (UniProt Q53GS9)
T3 sequence (whole entry): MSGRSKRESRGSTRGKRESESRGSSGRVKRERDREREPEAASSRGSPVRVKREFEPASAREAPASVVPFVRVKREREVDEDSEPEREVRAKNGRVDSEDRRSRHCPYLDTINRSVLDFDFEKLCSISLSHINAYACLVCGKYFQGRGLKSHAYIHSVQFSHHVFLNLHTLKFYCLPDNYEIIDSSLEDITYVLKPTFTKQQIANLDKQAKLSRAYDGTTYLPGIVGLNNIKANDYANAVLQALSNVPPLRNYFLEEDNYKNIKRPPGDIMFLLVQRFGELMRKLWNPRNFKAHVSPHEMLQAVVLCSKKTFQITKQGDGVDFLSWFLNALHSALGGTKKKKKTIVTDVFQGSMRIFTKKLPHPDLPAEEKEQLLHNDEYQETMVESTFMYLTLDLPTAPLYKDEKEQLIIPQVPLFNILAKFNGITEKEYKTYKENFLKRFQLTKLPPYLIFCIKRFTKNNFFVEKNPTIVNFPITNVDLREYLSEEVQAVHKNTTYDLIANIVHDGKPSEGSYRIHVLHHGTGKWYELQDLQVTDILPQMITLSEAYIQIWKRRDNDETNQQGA
Outline: as §1

[5] = target: T4, USP4 (UniProt Q13107)
T4 sequence (whole entry): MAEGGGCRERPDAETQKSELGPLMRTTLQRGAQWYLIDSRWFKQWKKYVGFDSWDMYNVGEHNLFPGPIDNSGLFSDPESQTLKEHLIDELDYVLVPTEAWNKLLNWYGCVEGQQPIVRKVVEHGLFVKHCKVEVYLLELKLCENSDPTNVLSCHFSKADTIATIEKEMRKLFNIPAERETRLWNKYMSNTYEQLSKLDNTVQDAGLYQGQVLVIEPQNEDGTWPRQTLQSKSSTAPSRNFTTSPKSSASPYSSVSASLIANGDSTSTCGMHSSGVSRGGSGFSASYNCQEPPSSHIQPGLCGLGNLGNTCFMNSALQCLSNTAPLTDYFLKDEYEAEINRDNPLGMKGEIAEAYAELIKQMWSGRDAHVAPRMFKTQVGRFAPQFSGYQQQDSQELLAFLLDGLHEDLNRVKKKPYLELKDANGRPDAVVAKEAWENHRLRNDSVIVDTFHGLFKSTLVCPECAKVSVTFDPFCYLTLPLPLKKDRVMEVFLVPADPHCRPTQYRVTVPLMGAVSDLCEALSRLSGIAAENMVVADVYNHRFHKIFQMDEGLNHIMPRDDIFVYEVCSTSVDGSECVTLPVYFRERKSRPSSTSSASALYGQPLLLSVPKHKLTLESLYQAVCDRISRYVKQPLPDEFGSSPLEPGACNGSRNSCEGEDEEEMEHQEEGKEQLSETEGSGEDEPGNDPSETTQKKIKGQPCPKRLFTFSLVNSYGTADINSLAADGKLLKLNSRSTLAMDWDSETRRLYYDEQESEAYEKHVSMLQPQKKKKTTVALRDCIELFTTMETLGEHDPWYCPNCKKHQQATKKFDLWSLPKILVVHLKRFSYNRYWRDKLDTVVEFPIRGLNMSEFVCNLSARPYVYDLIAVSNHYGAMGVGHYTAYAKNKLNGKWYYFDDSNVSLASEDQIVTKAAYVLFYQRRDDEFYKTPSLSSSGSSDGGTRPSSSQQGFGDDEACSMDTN
Outline: as §1

Measured: log2 ratio of Biotin-Ahx-Ub-VS probe labelling

O=C(CCl)Nc1nnc(CC(F)(F)F)o1
inactive: [1] 0.146 | [2] -0.182 | [3] -0.0633 | [4] 0.00671 | [5] -0.0637
